Drawing on PMC6602471, this text covers binding signal for 32 sequences.

The target of the assay is RUNX1 (Homo sapiens, UniProt Q01196 1-453). In words: custom PBM; custom protein-binding microarray; buffer, salt, pH and temperature not stated; high values mean tight binding. As to conditions: dsDNA, one strand shown.
RUNX1, sequence (Q01196 whole entry): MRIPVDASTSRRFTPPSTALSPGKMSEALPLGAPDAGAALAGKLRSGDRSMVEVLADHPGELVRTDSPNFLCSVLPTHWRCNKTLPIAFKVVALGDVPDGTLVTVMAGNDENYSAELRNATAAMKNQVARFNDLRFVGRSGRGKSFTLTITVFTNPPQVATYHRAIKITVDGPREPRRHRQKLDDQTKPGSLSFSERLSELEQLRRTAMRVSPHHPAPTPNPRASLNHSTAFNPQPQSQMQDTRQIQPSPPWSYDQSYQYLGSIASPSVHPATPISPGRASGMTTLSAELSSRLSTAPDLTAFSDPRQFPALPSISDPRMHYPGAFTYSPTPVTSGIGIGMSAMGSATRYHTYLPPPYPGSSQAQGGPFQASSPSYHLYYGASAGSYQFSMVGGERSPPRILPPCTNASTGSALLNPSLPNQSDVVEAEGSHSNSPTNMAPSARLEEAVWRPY
“GCGCACATTTCCCATAAATCATACACGCACACATACACATACACACATACACATACGCAC”: the binding signal was 11 log fluorescence intensity.

As to “GCATACGGCTGACGTCCGCCACATACGCACACATACACATACACACATACACATACGCAC”, the binding signal was 10.9 log fluorescence intensity.

On to “GCATACGGCTGACGTCAGCTACATACGCACACATACACATACACACATACACATACGCAC”, for which the binding signal is 10.9 log fluorescence intensity.

For the sequence “GCATACGGCTGCCGTCAGCCACATACGCACACATACACATACACACATACACATACGCAC”, the binding signal was 11 log fluorescence intensity.

With “CGCGCATTCTGTGGTTGCGCACATACGCACACATACACATACACACATACACATACGCAC”, the binding signal was 11.4 log fluorescence intensity.

As for “GCGCACATTTTCCGTAAATCATACACGCACACATACACATACACACATACACATACGCAC”, the binding signal was 11.1 log fluorescence intensity.

As to “GCATACGGCTGAGGTCAGCCACATACGCACACATACACATACACACATACACATACGCAC”, the binding signal was 10.9 log fluorescence intensity.

As to “CGCGCACTCTGTGGTTGCCCACATACGCACACATACACATACACACATACACATACGCAC”, the binding signal was 11.3 log fluorescence intensity.

For the sequence “CGCGCACTCTGGGGTTGCGCACATACGCACACATACACATACACACATACACATACGCAC”, the binding signal was 10.9 log fluorescence intensity.

Turning to “GCATACCGCTGACGTCAGCCACATACGCACACATACACATACACACATACACATACGCAC”, the binding signal is 10.9 log fluorescence intensity.

As to “GCATACGGGTGACGTCAGCCACATACGCACACATACACATACACACATACACATACGCAC”, the binding signal is 10.9 log fluorescence intensity.

Take “CGCGCACTCTGCGGTTGCGCACATACGCACACATACACATACACACATACACATACGCAC”: the binding signal is 12.8 log fluorescence intensity.

Turning to “CGCGCACTCAGTGGTTGCGCACATACGCACACATACACATACACACATACACATACGCAC”, the binding signal was 11 log fluorescence intensity.

For “GCATACGGCTGACATCAGCCACATACGCACACATACACATACACACATACACATACGCAC”, the binding signal was 10.9 log fluorescence intensity.

Consider “GCGCACATTTCCCGTAAATTATACACGCACACATACACATACACACATACACATACGCAC”, for which the binding signal was 10.9 log fluorescence intensity.

Take “GCATACGGCTGACGTGAGCCACATACGCACACATACACATACACACATACACATACGCAC”: the binding signal is 10.9 log fluorescence intensity.

For the sequence “GCGCACAGTTCCCGTAAATCATACACGCACACATACACATACACACATACACATACGCAC”, the binding signal is 10.9 log fluorescence intensity.

Turning to “CGCGCACTCTGTGGTTGGGCACATACGCACACATACACATACACACATACACATACGCAC”, the binding signal is 11.6 log fluorescence intensity.

For “CGCGCACTCTGTGGTTGAGCACATACGCACACATACACATACACACATACACATACGCAC”, the binding signal was 11.5 log fluorescence intensity.

For “GCGCACATCTCCCGTAAATCATACACGCACACATACACATACACACATACACATACGCAC”, the binding signal was 10.9 log fluorescence intensity.

Take “GCATACGTCTGACGTCAGCCACATACGCACACATACACATACACACATACACATACGCAC”: the binding signal was 11 log fluorescence intensity.

Consider “GCGCACATTTCCCTTAAATCATACACGCACACATACACATACACACATACACATACGCAC”, for which the binding signal was 11 log fluorescence intensity.

For “GCATACGGCTGACGTCAACCACATACGCACACATACACATACACACATACACATACGCAC”, the binding signal is 11 log fluorescence intensity.

For “GCGCACATTTCCCGTAACTCATACACGCACACATACACATACACACATACACATACGCAC”, the binding signal was 11 log fluorescence intensity.

As for “GCGCACATTTCCCGTCAATCATACACGCACACATACACATACACACATACACATACGCAC”, the binding signal was 11 log fluorescence intensity.

With “GCGCACTTTTCCCGTAAATCATACACGCACACATACACATACACACATACACATACGCAC”, the binding signal was 11 log fluorescence intensity.

“GCGCACATTTCCCGTATATCATACACGCACACATACACATACACACATACACATACGCAC”: the binding signal is 11 log fluorescence intensity.

For “GCGCATATTTCCCGTAAATCATACACGCACACATACACATACACACATACACATACGCAC”, the binding signal is 10.9 log fluorescence intensity.

Take “CGCGCACTCTGTGGTTCCGCACATACGCACACATACACATACACACATACACATACGCAC”: the binding signal is 11.4 log fluorescence intensity.

With “CGCGCACTCTGTGGTTGCTCACATACGCACACATACACATACACACATACACATACGCAC”, the binding signal is 11.4 log fluorescence intensity.

As to “GCGCACATTTCCCGTAAATGATACACGCACACATACACATACACACATACACATACGCAC”, the binding signal is 10.9 log fluorescence intensity.

As for “CGCGCACTCTGTGGTGGCGCACATACGCACACATACACATACACACATACACATACGCAC”, the binding signal is 11.1 log fluorescence intensity.
